Screens deposited in PubChem BioAssay by National Center for Advancing Translational Sciences (NCATS).
The list is not random: actives were taken first. Their share in the collection is about 7.5%.
Rab9 promoter act = activators of Rab9 promoter; Huh7 Rab9 promoter-luciferase reporter, luminescence, 24 h; Potency, µM (series often up to 9.22 µM), for inactives: at the highest dose activation, negative = inhibition, usual class: activators; 320,000 tested, 2.8% active; note: % of control where 0% means no effect; nearly all actives have a fitted effect of over 60% in size
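Luminescence read-out: Huh7 cells stably expressing Rab9-luciferase, treated 24 h with compound at 37 °C, then lysed with luciferase reagent for 10 min at ambient before reading.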
NPC1 promoter act = activators of NPC1 promoter; Huh7 NPC1 promoter luciferase reporter, 24 h; Potency, µM (titrated, usually from 9.22 µM), for inactives: top-dose activation, hits mostly activators; 320,000 tested, 2.4% active; note: % of control where 0% means no effect; nearly all actives have a fitted effect of over 60% in size
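Huh7 cells stably carrying NPC1 promoter–luciferase, plated in Opti-MEM with 10% FBS for 2 h, were exposed to compound in DMSO for 24 h at 37 °C; luciferase reagent was added for 10 min and luminescence read.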
SMN2 splice up = increases expression of the SMN2 splice variant | HEK293 SMN2-luciferase splicing reporter, luminescence, 30-36 h | 210,000 tested, 2.8% active | AID 1458 | Potency, µM (top dose mostly 46.1 µM), without a hit: at the top dose activity change, positive = activation, usual class: activators; note: % of control where 0% means no effect; nearly all actives have a fitted effect of over 55% in size
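qHTS luciferase splicing reporter: luminescence rises when SMN2 exon 7 is included in transfected HEK293 cells. Compound exposure lasted 30-36 h at 37C, with 4.5 mM final sodium butyrate as control, followed by a ONE-Glo read.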
FLuc modulator = firefly luciferase modulation, counter-screen for miR-21 project | P08659 | purified FLuc, Km substrates, luminescence inhibition | Potency, µM (doses to about 57.5 µM), for inactives: at the top dose activity change, negative = inhibition, actives largely listed as inhibitors | 360,000 tested, 6.9% active;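 note: plate controls were vehicle for no effect and reference inhibitor for full effect; nearly all actives have a fitted effect of over 55% in size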
Target sequence (P08659 whole entry, looked up): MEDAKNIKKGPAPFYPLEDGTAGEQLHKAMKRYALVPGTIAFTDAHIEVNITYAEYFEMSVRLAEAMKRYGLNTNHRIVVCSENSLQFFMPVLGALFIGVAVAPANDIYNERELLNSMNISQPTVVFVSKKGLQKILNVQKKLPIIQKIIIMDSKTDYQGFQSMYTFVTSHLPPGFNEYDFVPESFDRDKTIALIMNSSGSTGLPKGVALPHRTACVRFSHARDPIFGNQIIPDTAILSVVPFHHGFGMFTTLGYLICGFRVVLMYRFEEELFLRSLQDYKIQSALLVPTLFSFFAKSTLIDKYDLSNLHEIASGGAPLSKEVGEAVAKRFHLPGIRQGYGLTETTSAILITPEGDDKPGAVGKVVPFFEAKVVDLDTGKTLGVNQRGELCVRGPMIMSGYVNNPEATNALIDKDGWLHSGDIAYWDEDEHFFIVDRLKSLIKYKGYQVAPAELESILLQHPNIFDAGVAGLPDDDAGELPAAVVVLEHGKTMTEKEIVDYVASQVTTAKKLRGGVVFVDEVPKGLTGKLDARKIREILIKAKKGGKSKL
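Purified P. pyralis luciferase (10nM final) with 10uM D-luciferin and 10uM ATP (Km levels) in 50mM Tris acetate pH 7.5, 10mM Mg acetate, 0.01% Tween-20, 0.05% BSA; qHTS 6-point titration, ~60 µM downward; luminescence read.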
ELG1 genotoxic = genotoxicity induction in ELG1-luciferase HEK293T cells | Potency, µM (doses to about 46 µM), for the others: at the highest dose activity change, positive = activation, usual class: activators | 330,000 tested, 1.3% active | HEK293T ELG1-luciferase reporter, luminescence, 16 h; note: % of control where 0% means no effect; nearly all actives have a fitted effect of over 60% in size
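Luminescence read-out: rising ELG1-luciferase signal, reflecting elevated ELG1 protein under genetic stress, flags genotoxic compounds. Cells were treated for 16 hr at 37 °C before ONE-Glo detection.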
Starred values were filed as active, the others as inactive; [ ] = dose if it differs, or a comment. Calls come from the whole dose curve; as a rule, active = well fitted curve in the direction sought with a large enough effect; inconclusive = small, poorly fitted or top-dose-only effect, or another doubt; inactive = no such curve, though single readings can be large; an effect the other way counts as inactive or inconclusive. Potency is the fitted concentration of half-maximal effect.

What do the screens show for `CC1(C)O[C@H]2[C@@H](c3[nH]nc4c(=O)[nH]c(=O)[nH]c34)OC[C@H]2O1`?
SMN2 splice up: -12%[9.22 µM]

Results for CC1CCCN(c2nc3ccsc3c(=O)s2)C1 (stereo not given) ?
Rab9 promoter act: inconclusive; NPC1 promoter act: inconclusive; SMN2 splice up: 22µM*; FLuc modulator: 15µM*; ELG1 genotoxic: 13µM*

Results for COc1cccc2c(=O)cc(C)n(CC(=O)Nc3ccc(C)c(C)c3)c12 ?
Rab9 promoter act: -19%; NPC1 promoter act: -3%; SMN2 splice up: -74%; FLuc modulator: -12%; ELG1 genotoxic: 0%

Results for CCCCOc1ccc(CSc2n[nH]c(C)n2)cc1 ?
Rab9 promoter act: inconclusive; NPC1 promoter act: inconclusive; SMN2 splice up: 18µM*; FLuc modulator: inconclusive; ELG1 genotoxic: 21µM*

How did Cc1ccc(CNc2ccc3c(c2)OCO3)c(C)c1 do in these assays?
SMN2 splice up: 5%; FLuc modulator: 21µM*

What do the screens show for `COc1ccc(NC(=S)NNC(=O)c2cccs2)cc1`?
Rab9 promoter act: 4µM*; NPC1 promoter act: 0%; SMN2 splice up: 25%; FLuc modulator: -6%; ELG1 genotoxic: inconclusive

Results for CC(NC(=O)COC(=O)c1ccc(N(C)C)cc1)c1ccccc1 (stereo not given) ?
Rab9 promoter act: -5%; NPC1 promoter act: -3%; SMN2 splice up: 11%; FLuc modulator: -8%; ELG1 genotoxic: -7%

Results for O=C(N/N=C/c1ccccn1)c1ccc2nc[nH]c2c1 ?
Rab9 promoter act: 3%; NPC1 promoter act: 21%; FLuc modulator: inconclusive; ELG1 genotoxic: -12%

What do the screens show for `COc1ccc(CCNC(=O)COc2nsnc2N2CCOCC2)cc1OC`?
Rab9 promoter act: 4%; NPC1 promoter act: -6%; SMN2 splice up: -26%; FLuc modulator: 1%; ELG1 genotoxic: 2%

How did CCOC(=O)c1csc(-c2ccc(OC)c(OC)c2)n1 do in these assays?
Rab9 promoter act: 0%; NPC1 promoter act: -1%; SMN2 splice up: -5%; FLuc modulator: inconclusive; ELG1 genotoxic: -1%

How did COc1ccc(/C=C/c2nc3ccccc3n2C)cc1 do in these assays?
Rab9 promoter act: inconclusive; NPC1 promoter act: inconclusive; SMN2 splice up: 0.32µM*; FLuc modulator: 0.13µM*; ELG1 genotoxic: inconclusive

Results for CCC1CCC(NC(=O)Nc2cccc(OC)c2)CC1 (stereo not given) ?
Rab9 promoter act: 1.3µM*; NPC1 promoter act: 4µM*; FLuc modulator: 4.8µM*; ELG1 genotoxic: inconclusive

Results for Cn1cc(S(=O)(=O)N2CCCC2)cc1C(=O)Nc1ccc(F)cc1F ?
FLuc modulator: -2%

Results for CC(=O)c1ccc(N=Nc2c(C)[nH]n(-c3ccccc3)c2=O)cc1 ?
Rab9 promoter act: 13%; NPC1 promoter act: 16%; FLuc modulator: -15%; ELG1 genotoxic: -2%

What do the screens show for `Cc1cccc(N=C2NC(=O)/C(=C\c3cccs3)S2)c1`?
Rab9 promoter act: 16%; NPC1 promoter act: 19%; SMN2 splice up: 8%; FLuc modulator: inconclusive; ELG1 genotoxic: 6%

Results for Cc1cccc(OCC(=O)Nc2nccs2)c1C ?
Rab9 promoter act: 0.35µM*; NPC1 promoter act: 0.35µM*; FLuc modulator: 1.5µM*; ELG1 genotoxic: 2.1µM*

What do the screens show for `COCCN(CC(=O)NC1CCCCC1)C(=O)CCCC(=O)Nc1ccccn1`?
Rab9 promoter act: -3%; NPC1 promoter act: -10%; SMN2 splice up: 11%; FLuc modulator: -1%; ELG1 genotoxic: 0%

Results for COCCN1CCN(C(=O)C2CCC(=O)N(CCc3cccc(F)c3)C2)CC1 (stereo not given) ?
Rab9 promoter act: 0%; NPC1 promoter act: 1%; FLuc modulator: 2%; ELG1 genotoxic: 0%

How did COc1ccc(C(=O)Nc2ccccc2C(=O)NC(Cc2ccc(O)cc2)C(=O)NNC(=O)c2ccccc2Cl)cc1 (stereo not given) do in these assays?
Rab9 promoter act: -4%; NPC1 promoter act: 2%; SMN2 splice up: -11%; FLuc modulator: 13µM*; ELG1 genotoxic: -1%

Results for CCOC(=O)c1nc2sc3c(c2c(=O)[nH]1)CCCC3 ?
Rab9 promoter act: -1%; NPC1 promoter act: 1%; SMN2 splice up: 3%; FLuc modulator: 19µM*; ELG1 genotoxic: -6%

Results for O=C(O)/C=C/C(O)c1ccc(Cl)cc1 (stereo not given) ?
Rab9 promoter act: 4%[46.1 µM]; NPC1 promoter act: 4%[46.1 µM]; SMN2 splice up: -8%; FLuc modulator: 27µM*; ELG1 genotoxic: -4%

What do the screens show for `CN(C)c1cccc(/C=C(\C#N)c2ccccc2)c1`?
Rab9 promoter act: 0.5µM*; NPC1 promoter act: inconclusive; FLuc modulator: 1.2µM*; ELG1 genotoxic: 4.1µM*

How did CCOC(=O)C1=CN(Cc2ccco2)S(=O)(=O)N(C)C1c1ccc(C(F)(F)F)cc1 (stereo not given) do in these assays?
ELG1 genotoxic: -2%

How did CCN(CC)C(=O)Cn1cc(C(=O)C(=O)Nc2ccc3c(c2)OCCO3)c2ccccc21 do in these assays?
Rab9 promoter act: inconclusive; NPC1 promoter act: 30%; FLuc modulator: 3.4µM*; ELG1 genotoxic: -1%

What do the screens show for `Nc1ccccc1Nc1cc(-c2ccccc2)nn1-c1ccccc1`?
Rab9 promoter act: 16%; NPC1 promoter act: 10%; SMN2 splice up: 12%; FLuc modulator: 17µM*; ELG1 genotoxic: 8%

How did CC(=O)Nc1sc(N/N=C/c2ccc(N(C)C)cc2)nc1-c1ccc(C)cc1 do in these assays?
Rab9 promoter act: 24%; NPC1 promoter act: 24%; FLuc modulator: 6.7µM*; ELG1 genotoxic: inconclusive

What do the screens show for `Cc1ccc2nc(/C(C#N)=C/c3ccc(-c4cccc(Cl)c4)o3)[nH]c2c1`?
SMN2 splice up: -1%; FLuc modulator: -17%

Results for Cc1cc2oc(=O)c(CC(=O)NCCCN(C)C)c(C)c2c2occ(C(C)(C)C)c12 ?
Rab9 promoter act: -4%; NPC1 promoter act: 22%; FLuc modulator: inconclusive; ELG1 genotoxic: 1%

How did CC(=O)C1=C(O)C(=O)N(c2cccnc2)C1c1cccc([N+](=O)[O-])c1 (stereo not given) do in these assays?
Rab9 promoter act: -3%; NPC1 promoter act: 0%; FLuc modulator: 4%; ELG1 genotoxic: 0%

What do the screens show for `COc1ccc(OC)c(/C=C/C(=O)OCC(=O)Nc2ccc(Cl)c(S(=O)(=O)N(C)C)c2)c1`?
Rab9 promoter act: -2%; NPC1 promoter act: -9%; SMN2 splice up: 0%; FLuc modulator: inconclusive; ELG1 genotoxic: -1%

Results for O=C(Nc1cccc(N2CCCC2)c1)c1cccs1 ?
Rab9 promoter act: 29%; NPC1 promoter act: 22%; SMN2 splice up: -22%; FLuc modulator: 17µM*; ELG1 genotoxic: -2%

Results for NS(=O)(=O)c1cc(C(=O)OCC(=O)NC2CCCCCCC2)ccc1Cl ?
Rab9 promoter act: 0%; NPC1 promoter act: 0%; FLuc modulator: -3%; ELG1 genotoxic: -5%

How did CCN1CCN(C(=O)/C(C#N)=C/c2ccc(OC(F)F)cc2)CC1 do in these assays?
Rab9 promoter act: 2%; NPC1 promoter act: -1%; SMN2 splice up: 0%; FLuc modulator: -1%; ELG1 genotoxic: 0%

How did Cc1cc2ncn(C(=O)c3ccc(F)cc3)c2cc1C do in these assays?
Rab9 promoter act: -4%; NPC1 promoter act: 2%; FLuc modulator: 13µM*; ELG1 genotoxic: 2%
